Measured values published in PubChem BioAssay AID1851 (National Center for Advancing Translational Sciences (NCATS), 2009).
Out of some 16,000 compounds screened, about 5,700 (36%) were called active. Roughly 24% stayed inconclusive and do not appear here. Calls follow the shape of the dose curve; as a rule, active = well fitted curve in the direction sought with a large enough effect; inconclusive = small, poorly fitted or top-dose-only effect, or effect the other way; inactive = no such curve, though single readings can be large or run the other way. The list shows a part of the results.

What follows are compounds tested against Cytochrome P450 1A2 (Homo sapiens) (UniProt P05177) (assay: Cytochrome panel assay with activity outcomes). Settings: recombinant CYP, pro-luciferin dealkylation, luminescence, p450-cyp1a2; series mostly up to 57.1 µM; activity, negative = inhibition: at the top concentration.
% is scaled to controls: 0 for no effect and ±100 for the full control effect.

Sequence of Cytochrome P450 1A2 (Homo sapiens) (P05177 whole entry, looked up): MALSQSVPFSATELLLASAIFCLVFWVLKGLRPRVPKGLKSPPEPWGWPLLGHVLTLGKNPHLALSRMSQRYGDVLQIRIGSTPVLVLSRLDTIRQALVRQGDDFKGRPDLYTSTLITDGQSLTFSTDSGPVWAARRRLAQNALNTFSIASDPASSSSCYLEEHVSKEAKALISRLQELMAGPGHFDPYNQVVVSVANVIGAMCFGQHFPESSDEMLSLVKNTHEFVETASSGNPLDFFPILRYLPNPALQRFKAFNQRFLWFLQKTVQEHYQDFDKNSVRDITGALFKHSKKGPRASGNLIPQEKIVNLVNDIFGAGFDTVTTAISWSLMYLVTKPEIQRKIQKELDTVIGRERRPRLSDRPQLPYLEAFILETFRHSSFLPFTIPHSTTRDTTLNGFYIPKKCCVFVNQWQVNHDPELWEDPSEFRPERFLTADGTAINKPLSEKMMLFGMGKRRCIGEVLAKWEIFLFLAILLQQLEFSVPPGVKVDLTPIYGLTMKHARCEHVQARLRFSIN

Compound | activity, negative = inhibition | AC50
N#Cc1cccc(-c2nc3cnc(Oc4cccc(Cl)c4)nc3n(C3CC3)c2=O)c1 | – | 2.51 µM (active)
O=c1c(-c2cccs2)nc2cnc(N3CCNCC3)nc2n1C1CC1 | – | 2 µM (active)
Cc1ccccc1-c1nc(N2CCOCC2)c2ccccc2n1 | – | 2 µM (active)
COc1ccc(OC)c(NC(=O)c2cc3n(n2)C(C(F)(F)F)CC(c2ccc4c(c2)OCO4)N3)c1 (stereo unspecified) | – | 0.316 µM (active)
CCN(CC(=O)Nc1ccc([N+](=O)[O-])cc1OC)c1ccccc1 | – | 12.6 µM (active)
Cc1cc(C)n2c(SCC(=O)N(C)C3CCS(=O)(=O)C3)nnc2n1 (stereo unspecified) | -4.17% (inactive) | –
COc1ccc2oc(-c3ccc(C)c(NC(=O)c4ccc(N5CCOCC5)c([N+](=O)[O-])c4)c3)nc2c1 | -27% (inactive) | –
CC1=C(C(=O)Nc2ccccc2)C(c2ccco2)NC(=S)N1 (stereo unspecified) | -11.4% (inactive) | –
COCCn1c(=O)c(-c2cccs2)nc2cnc(N3CCN(C)CC3)nc21 | – | 15.8 µM (active)
CCOC(=O)n1c(=O)n(Cc2c(Cl)cccc2Cl)c2ccccc21 | – | 14.1 µM (active)
Cc1ccc(-c2nn3c(C)nnc3c3ccccc23)cc1S(=O)(=O)NCCN1CCOCC1 | -16.7% (inactive) | –
CNc1ncc(C(=O)c2ccccc2)s1 | – | 4.47 µM (active)
Cc1noc(C)c1C(=O)N1CCC[C@@]2(CCN(c3ncccn3)C2)C1 | -11.1% (inactive) | –
CCC(=O)Nc1cc2c(cc1C(=O)c1ccccc1)OCCO2 | – | 25.1 µM (active)
Cc1noc(C)c1-c1cc(NCc2cccs2)ncn1 | – | 0.794 µM (active)
O=C(O)CC/C=C\CC[C@H]1[C@@H](N2CCCCC2)[C@@H](O)C[C@@H]1OCc1ccc(-c2ccccc2)cc1 | 0.717% (inactive) | –
CSc1nc(N)nc(SCC(=O)Nc2ccc(Cl)cc2)c1C#N | – | 0.891 µM (active)
O=C(NCCCN1CCN(c2ccccc2F)CC1)C1CCC(=O)N1C1CCCCC1 (stereo unspecified) | 0.883% (inactive) | –
Cc1ccc(C)c(NC(=O)C2C3CCCC2C3c2ccccc2)c1 (stereo unspecified) | -4.69% (inactive) | –
NC(=O)c1ncn([C@@H]2O[C@@H](CO)[C@@H](O)[C@H]2O)c1O | -1.3% (inactive) | –
Cc1ccc2nc(NC(=O)COC(=O)c3ccc(Br)o3)sc2c1 | – | 4.47 µM (active)

Compound | activity, negative = inhibition | AC50
CCCn1nc(NC(=O)CC(C)C)c2cc3ccccc3nc21 | – | 1.58 µM (active)
COC(=O)C/C=C\[C@@H](C)[C@@H](/C=N\OC[C@@H](O)[C@H]1O[C@H]2OC(C)(C)O[C@H]2[C@@H]1O)NS(=O)(=O)c1ccc(C)cc1 | 0.282% [at 11.4 µM] (inactive) | –
CCOC(=O)Cn1c(-c2ccccc2)nc2ccccc2c1=O | – | 0.447 µM (active)
CS(=O)(=O)Nc1cccc(-c2ccc3ncnc(NCCN4CCOCC4)c3c2)c1 | – | 25.1 µM (active)
CC(C)(N)C(=O)N[C@@H]1C(=O)N2[C@@H]1SC(C)(C)[C@H]2C(=O)O | 4.41% [at 2.29 µM] (inactive) | –
NCCC(=O)O | -20.8% (inactive) | –
NCCNS(=O)(=O)c1ccc(N)cc1 | -3.44% [at 11.4 µM] (inactive) | –
O=C(Cn1ccc(=O)[nH]c1=O)Nc1ccc(C(=O)O)c(O)c1 | -16.5% [at 2.29 µM] (inactive) | –
O=C(Oc1ccccc1[N+](=O)[O-])c1cccnc1 | – | 20 µM (active)
COc1cc(C2C(C(=O)c3ccc(C)o3)=C(O)C(=O)N2CCc2ccccc2)ccc1O (stereo unspecified) | -18.9% (inactive) | –
Cc1nn2c([nH]c(=O)c3ccccc32)c1C=O | – | 2.51 µM (active)
Cc1cc(C)c2cc(C#N)c(NCCOC(=O)c3ccccc3C)nc2c1 | – | 1.26 µM (active)
CC(C)CN(CC(C)C)S(=O)(=O)N1CCC(C(=O)NCc2ccc(F)cc2)CC1 | -7.94% (inactive) | –
CCOC(=O)c1sc(NS(=O)(=O)c2ccccc2)nc1C | -4.5% (inactive) | –
CCOC(=O)N1CCN(C(=O)CN(C)S(=O)(=O)c2ccc3c(c2)C(C)(C)C(=O)N3C)CC1 | -10.3% (inactive) | –
COc1cccc(C2=NOC(C(=O)NCCN3CCOCC3)C2)c1 (stereo unspecified) | 14.5% (inactive) | –
COC(=O)[C@@]1(Cc2ccc(OC)cc2)[C@H]2c3cc(C(=O)N4CCCC4)n(CCc4c[nH]c5ccc(O)cc45)c3C[C@H]2CN1C(=O)c1ccccc1 | -16.3% (inactive) | –
CCNC(=S)NNC(=O)Cc1ccccc1 | 9.81% (inactive) | –
O=C(NNC(=S)Nc1ccccc1)c1ccco1 | 0.324% (inactive) | –
O=C(CN(Cc1ccco1)C(=O)c1ccccc1)Nc1ccc(Cl)c(Cl)c1 | – | 14.1 µM (active)
CCOCC(=O)Nc1cc(C(=O)Nc2ccccc2)ccc1Cl | – | 2.51 µM (active)

Compound | activity, negative = inhibition | AC50
CO[C@@H]1COC(=O)C/C=C\[C@H](C)COC(=O)[C@H](C)NC(=O)C/C=C\[C@H]1C | -3.56% [at 11.4 µM] (inactive) | –
c1ccc2cc(Sc3ncnc4c3oc3ccccc34)ccc2c1 | – | 1.58 µM (active)
COCCCNC(=O)C1C2C=CC3(CN(Cc4ccc(C)cc4)C(=O)C13)O2 (stereo unspecified) | -1.32% (inactive) | –
OC[C@@H](O)CNc1ncnc2ccccc12 | -18.7% [at 11.4 µM] (inactive) | –
COc1ccc(/C=N/NC(=O)c2cc(-c3ccc(C)cc3C)nc3ccccc23)cc1COC(C)=O | 6.8% (inactive) | –
c1ccc(Oc2cc(-c3ccccc3)ncn2)cc1 | – | 2.82 µM (active)
Cc1cc(NC(=O)Nc2ccc(N(C)C)cc2)c2cc(F)cc(F)c2n1 | – | 0.126 µM (active)
CCCOc1ccc(C(=O)NC(=S)Nc2nc3ccc(C)cc3s2)cc1 | -9.82% (inactive) | –
CCOc1[nH]n(-c2ccc(Cl)cc2)c(=O)c1C=Nc1ccc(Cl)cc1 | – | 2.82 µM (active)
O=C(Cc1ccccc1)Nc1nc2ccc(Cl)cc2c2nc(-c3ccco3)nn12 | – | 0.2 µM (active)
COc1ccc(-n2c(CNC(=O)c3cc(OC)c(OC)c(OC)c3)n[nH]c2=S)cc1 | -29.2% (inactive) | –
CN(CC(=O)O)Cc1c[nH]c2ccccc12 | -14.8% [at 11.4 µM] (inactive) | –
Cc1ccc(-c2n[nH]c(=S)n2/N=C/c2cccn2C)cc1 | – | 3.55 µM (active)
CCc1c2c(nc3cccc(SC)c13)COC2 | – | 2.51 µM (active)
C1CCc2nnnn2CC1 | -4.71% [at 25.6 µM] (inactive) | –
Cc1nc2cccc([N+](=O)[O-])c2n1CCCN(C)C | -16.9% [at 11.4 µM] (inactive) | –
Nc1nnc(SCCOc2cccc(Br)c2)s1 | – | 5.01 µM (active)
Cc1cc(N)n2ncc(-c3ccc(Cl)cc3)c2n1 | – | 1.26 µM (active)
O=C1CC(=Nc2ccccc2)NN1c1ccccc1 | – | 6.31 µM (active)
